D1 antagonist = antagonists of human D1 dopamine receptor; P21728; HEK293 TREx D1 cells, calcium flux, dopamine EC80; stronger effect = lower value; activity change, negative = inhibition, % at 10 µM; actives 3.2% (n = 360,000); in the data active = activity change below about -30%; also: % is scaled to controls: 0 for no effect and ±100 for the full control effect
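Inducible Hek293 Trex D1 cells (tetracycline, overnight, 30 C). Calcium dye 30–90 min RT. Antagonist mode: EC80 dopamine added after 180 s compound read.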
D1 potentiator = human D1 dopamine receptor positive modulation; P21728; HEK293 TREx D1 cells, calcium flux, dopamine EC20 potentiation; potentiation, % at 10 µM; actives 0.036% (n = 360,000); AID 504651; in the data active = potentiation above about 30%; also: 0% is about no effect
TRHR ag = agonists of human TRH receptor; actives 0.18% (n = 360,000); P34981; AID 493084; activation, % at 2 µM; TRHR cells, calcium flux fluo-8, FDSS agonist mode; also: 0% is about no effect
Target sequence (P34981 whole entry, looked up): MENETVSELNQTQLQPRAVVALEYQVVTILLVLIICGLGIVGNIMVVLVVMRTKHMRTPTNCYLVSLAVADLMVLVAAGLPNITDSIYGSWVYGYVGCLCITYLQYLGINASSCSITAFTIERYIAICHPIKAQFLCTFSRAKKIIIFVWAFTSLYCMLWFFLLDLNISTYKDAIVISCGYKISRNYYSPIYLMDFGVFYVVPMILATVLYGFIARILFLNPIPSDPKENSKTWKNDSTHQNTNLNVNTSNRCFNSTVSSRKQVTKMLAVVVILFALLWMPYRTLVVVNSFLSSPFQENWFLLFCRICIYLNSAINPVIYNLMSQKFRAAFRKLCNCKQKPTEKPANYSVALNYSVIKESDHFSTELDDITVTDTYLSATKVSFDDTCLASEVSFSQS
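Steps: seed TRHR cells overnight; add fluo-8 no-wash Ca dye, RT 30 min–1.5 h; record 10 s baseline; pin-transfer compounds; monitor fluorescence 1 cycle/s for the agonist window. Calcium increases flag candidate agonists.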
D1 agonist = agonists of human D1 dopamine receptor; P21728; HEK293 T-REx D1 cells, calcium flux, agonist mode; AID 504660; actives 1% (n = 360,000); activation, % at 2 µM; also: 0% is about no effect
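Agonism was scored from calcium flux recorded over 180 s (1 read/s) after pintool compound addition, following a 10-cycle baseline. Cells were inducible force-coupled HEK293 TREx D1, plated overnight at 30 C and loaded with no-wash calcium dye.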
TRHR enhancer = allosteric enhancers of human TRH receptor. P34981. TRHR cells, fluo-8 calcium fluorescence, EC20 TRH enhancement. AID 493056. actives 0.66% (n = 360,000). enhancement, % at 2 µM; in the data active = enhancement above about 30%; also: 0% is about no effect
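TRHR-expressing cells loaded with fluo-8 calcium dye were read kinetically (ex 480/em 530) during compound addition, then stimulated with an EC20 of TRH (10 nM final). Enhancement of the Gq-mediated intracellular calcium response was scored.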
USP1-UAF1 inh = inhibitors of human USP1/UAF1 deubiquitinase | recombinant USP1/UAF1, Ub-Rhodamine cleavage fluorescence | Potency, µM (titrated, usually from 57.1 µM), for the others: at the top dose activity change, negative = inhibition, hits mostly inhibitors | AID 743255 | actives 0.23% (n = 390,000); active = well fitted inhibition curve with a large enough effect; inconclusive = small, poorly fitted or top-dose-only effect; inactive = no such curve, though single readings can be large or run the other way; also: potency is read from the fitted curve at half-maximal effect; % is scaled to controls: 0 for no effect and ±100 for the full control effect; nearly all actives have a fitted effect of over 60% in size
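1 nM enzyme complex + cpd, 15 min RT; start with Ub-Rho 150nM final; kinetic fluorescence ex 480/em 540, 6 reads q60 s. Buffer 50mM HEPES pH 7.8, 0.5mM EDTA, 0.1 mg/ml BSA, 1mM TCEP, 0.01% Tween-20.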
Starred values were filed as active, the others as inactive; ? = inconclusive; . = no result shown. The list is not random: actives were taken first. Their share in the collection is about 4.4%. Rule as the data show it, unless noted: active = activation above about 30%; inactive = the rest.

SMILES | D1 antagonist | D1 potentiator | TRHR ag | D1 agonist | TRHR enhancer | USP1-UAF1 inh
COc1ccc(N=Cc2c(O)c3ccccc3n2C(C)=O)cc1 | -22 | -10 | 34* | 119* | -2 | ?
Clc1cccc(-n2ncc3c(NCCCN4CCOCC4)ncnc32)c1 | -77* | 3 | 0 | 1 | 1 | -36%
COC(=O)c1ccc(S(N)(=O)=O)o1 | 8 | -3 | 1 | 1 | 0 | 5%
Cc1nc2ccccc2n1CCOc1ccccc1 | -42* | 3 | 0 | 10 | -2 | -7%
Cc1ccc(CN(C(=O)c2ccc(OCC(C)C)cc2)c2ccccn2)o1 | -5 | -1 | 2 | 18 | 4 | -10%
Nc1ccc(N2C(=O)c3ccccc3C2=O)c(Cl)c1 | -46* | -3 | -1 | -1 | 15 | -2%
COc1ccc(Br)c(C(=O)N(C)CC(=O)Nc2ccc(N3CCOCC3)cc2)c1 | -51* | -3 | 0 | 0 | 9 | -21%
COc1ccccc1C(=O)NC1(C(F)(F)F)C(=O)Nc2c1c(=O)[nH]c(=O)n2-c1ccc(F)cc1 (configuration not stated) | 11 | -1 | -1 | -1 | 3 | -8%
CCOC(=O)C(C(=O)N(C)C)c1ncc(C(F)(F)F)cc1Cl (configuration not stated) | -46* | 3 | 0 | 0 | 14 | -11%
Cc1ccc(S(=O)(=O)N2CCCOC2CNC(=O)C(=O)NCCc2c[nH]c3ccccc23)cc1 (configuration not stated) | -36* | -13 | -1 | 1 | 1 | 2%
CCS(=O)(=O)N1CCC(C(=O)NCCC(C)C)CC1 | -4 | 0 | 0 | -2 | 1 | 0%
CCOC(=O)N1CCc2c(sc3c2c(=O)n(-c2ccc(Cl)cc2)c(=O)n3CC(=O)Nc2ccccc2)C1 | 4 | -2 | 0 | 1 | 0 | ?
Brc1cc2c(cc1COc1ccc(-c3nn[nH]n3)cc1)OCO2 | -3 | 9 | 0 | 0 | 2 | -1%
COc1ccc(NC(=O)CCC(=O)OCc2ccc([N+](=O)[O-])cc2)cc1 | -31* | 0 | -4 | 2 | 4 | -6%
CC(=O)NC(c1ccco1)c1cc(Br)c2cccnc2c1O (configuration not stated) | 2 | 0 | 0 | 8 | -6 | .
Cc1ccc(C(=O)Nc2ccc(Cl)c(-c3nc4ncccc4o3)c2)c(C)c1 | 5 | -3 | 1 | 2 | 2 | -14%
Cn1c(SCC(=O)c2ccc(F)cc2)nnc1-c1ccccc1Br | -6 | -4 | -1 | 0 | -9 | -4%
O=C(NCCSc1c(-c2ccc(Br)cc2)[nH]c2ccccc12)c1ccc(S(=O)(=O)N2CCOCC2)cc1 | -7 | 0 | 0 | -1 | -4 | -25%
COc1ccc(CC(=O)Nc2ccc(F)c(S(=O)(=O)N3CCOCC3)c2)cc1 | . | . | . | . | . | -19%
COc1ccc(CCn2c(=O)c3ccccc3n(CC(=O)Nc3cccc(C)c3)c2=O)cc1OC | 5 | -1 | 0 | 3 | -1 | -24%
CC(COc1ccccc1)N1CCC(CO)(CCc2ccccc2)CC1 (configuration not stated) | 9 | -6 | 1 | 35* | 0 | -11%
COc1cccc(C(=O)NCC(=O)NCc2cc(=O)n(C)c(=O)n2C)c1 | -36* | -4 | 0 | 6 | 0 | -14%
Cc1c(N=C2C=CC(=O)c3ccccc32)c(=O)n(-c2ccccc2)n1C | 3 | 0 | 0 | 0 | -6 | 32µM*
O=C(NC1CC(=O)N(c2cccc(F)c2)C1)C1CC1 (configuration not stated) | . | -2 | 0 | -2 | 12 | ?
CCOC(=O)c1cccc(NC(=O)CC2C(=O)N(c3ccc(OC)cc3)C(=O)N2C2CCCC2)c1 (configuration not stated) | -35* | -4 | 0 | 7 | 5 | -9%
Cc1cc([N+](=O)[O-])ccc1NCc1ccccc1 | -32* | -5 | 0 | 1 | -22 | 25%
Cc1cc(C(=O)COC(=O)c2ccccc2O)c(C)n1CC1CCCO1 (configuration not stated) | -7 | -5 | 0 | 7 | 3 | -23%
CCOc1ccc(CCNC(=O)C(C)N2C(=O)CC(C)(C)Sc3ccccc32)cc1 (configuration not stated) | -1 | -9 | 0 | 38* | 16 | -12%
Cc1csc(=N)n1CC(=O)N1CCc2ccccc21 | -32* | -6 | 0 | 4 | -24 | -7%

Source: PubChem (National Center for Advancing Translational Sciences (NCATS))
